Records with an inconclusive call do not appear. Active and inactive are the calls of the source. Unless noted, the call rests on the fitted dose curve; in most records, active means well fitted curve in the direction sought with a large enough effect in the repeat runs; inconclusive means weak or mixed curves; inactive means no such curve, though single readings can be large; an effect the other way counts as inactive or inconclusive.
Legend:
[1] = qHTS assay to identify small molecule agonists of the estrogen related receptor (ERR) signaling pathway from Tox21 library (AID 1224849; calls by dose curve; further: nearly all actives have a fitted effect of over 15% in size)
Summary of the method: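 Six hours post-seeding at 37 C/5% CO2, ERR cells receive DMSO-solubilised compounds; after 18 h at 37 C, ONE-Glo reagent is applied and luminescence recorded.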

[2] = qHTS RealTime-Glo MT Cell Viability Assay in HepG2 cells - 24 hour (AID 1224867); further: nearly all actives have a fitted effect of over 50% in size
Summary of the method: (§1)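 Compound treatment began 5 h after plating HepG2 cells (600/well) with NanoLuc luciferase and prosubstrate. Plates stayed at 37 C for 40 h; luminescence was captured at six time points, 0 h through 40 h.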

[3] = qHTS RealTime-Glo MT Cell Viability Assay in HEK293 cells - 32 hour (AID 1224868); further: top concentration of the series differs between compounds; nearly all actives have a fitted effect of over 50% in size
Summary of the method: (§2)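 Quantitative high-throughput screen of the Tox21 10K library in HEK293: cells and RealTime-Glo reagents plated together, compound added at 5 h, luminescence monitored through 40 h at 37 C.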

[4] = A CellTox Green Cytotoxicity Assay to monitor cytotoxicity in HEK293 cells - 0 hour (AID 1224869); further: nearly all actives have a fitted effect of over 50% in size
Summary of the method: (§3)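 Seeding of HEK293 cells together with cytotoxicity dye preceded a 5 h incubation at 37 C/5% CO2. Test compounds in DMSO were then added and fluorescence monitored across 40 h.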

[5] = qHTS RealTime-Glo MT Cell Viability Assay in HepG2 cells - 40 hour (AID 1224870); further: nearly all actives have a fitted effect of over 50% in size
Summary of the method: (§4)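 HepG2 cells (600/well) mixed with RealTime-Glo MT reagent, settled 5 h at 37 C/5% CO2 before compound addition. Nonlytic NanoLuc luminescence from viable-cell prosubstrate reduction read repeatedly during 40 h treatment at 37 C.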

[6] = qHTS RealTime-Glo MT Cell Viability Assay in HEK293 cells - 16 hour (AID 1224872)
Summary of the method: as §2

[7] = qHTS RealTime-Glo MT Cell Viability Assay in HepG2 cells - 8 hour (AID 1224873); further: nearly all actives have a fitted effect of over 55% in size
Summary of the method: as §4

[8] = qHTS RealTime-Glo MT Cell Viability Assay in HEK293 cells - 40 hour (AID 1224874); details: RealTime-Glo luminescence; max response: hits give low values; further: nearly all actives have a fitted effect of over 50% in size
Summary of the method: (§5)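 Tox21 screen in HEK293 using RealTime-Glo MT chemistry, with cells and reagent co-dispensed. Luminescence proportional to viable cell number was captured at intervals during 40 h compound exposure at 37 C.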

[9] = A CellTox Green Cytotoxicity Assay to monitor cytotoxicity in HEK293 cells - 24 hour (AID 1224875); further: series mostly up to about 77 µM; nearly all actives have a fitted effect of over 45% in size
Summary of the method: as §3

[10] = A CellTox Green Cytotoxicity Assay to monitor cytotoxicity in HepG2 cells - 16 hour (AID 1224876); further: nearly all actives have a fitted effect of over 45% in size
Summary of the method: (§6)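 Nonlytic assay: viable cells exclude the dye, so fluorescence scales with cell death. HepG2 at 600 cells/well, compounds added after 5 h, signal read across 40 h.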

[11] = qHTS RealTime-Glo MT Cell Viability Assay in HepG2 cells - 32 hour (AID 1224877); further: nearly all actives have a fitted effect of over 55% in size
Summary of the method: as §1

[12] = A CellTox Green Cytotoxicity Assay to monitor cytotoxicity in HepG2 cells - 24 hour (AID 1224878); further: nearly all actives have a fitted effect of over 45% in size
Summary of the method: as §6

[13] = A CellTox Green Cytotoxicity Assay to monitor cytotoxicity in HepG2 cells - 40 hour (AID 1224879); further: nearly all actives have a fitted effect of over 40% in size
Summary of the method: as §6

[14] = qHTS RealTime-Glo MT Cell Viability Assay in HEK293 cells - 0 hour (AID 1224880); further: top concentration of the series differs between compounds; nearly all actives have a fitted effect of over 45% in size
Summary of the method: as §5

[15] = A CellTox Green Cytotoxicity Assay to monitor cytotoxicity in HEK293 cells - 32 hour (AID 1224881); further: nearly all actives have a fitted effect of over 40% in size
Summary of the method: as §3

[16] = A CellTox Green Cytotoxicity Assay to monitor cytotoxicity in HepG2 cells - 0 hour (AID 1224882); further: nearly all actives have a fitted effect of over 35% in size
Summary of the method: as §6

[17] = A CellTox Green Cytotoxicity Assay to monitor cytotoxicity in HepG2 cells - 32 hour (AID 1224883); further: nearly all actives have a fitted effect of over 50% in size
Summary of the method: as §6

[18] = qHTS RealTime-Glo MT Cell Viability Assay in HepG2 cells - 16 hour (AID 1224885); further: nearly all actives have a fitted effect of over 50% in size
Summary of the method: as §1

[19] = A CellTox Green Cytotoxicity Assay to monitor cytotoxicity in HEK293 cells - 8 hour (AID 1224884); further: nearly all actives have a fitted effect of over 35% in size
Summary of the method: as §3

[20] = A CellTox Green Cytotoxicity Assay to monitor cytotoxicity in HEK293 cells - 40 hour (AID 1224871); further: nearly all actives have a fitted effect of over 45% in size
Summary of the method: as §3
On the % scale 0 is the no-effect control and ±100 the full control effect.

C1=CCC(c2ccccc2)CC1 (centres undefined)
inactive: outcome [1] | outcome [2] | Potency [3] | Potency [4] | outcome [5] | Potency [6] | outcome [7] | max response [8] 4.33% | Potency [9] | Potency [10] | outcome [11] | Potency [12] | Potency [13] | outcome [14] | Potency [15] | Potency [16] | Potency [17] | outcome [18]

O=C(COCCOCCOCC(=O)Nc1c(I)cc(I)c(C(=O)O)c1I)Nc1c(I)cc(I)c(C(=O)O)c1I
inactive: outcome [1] | outcome [2] | Potency [3] | Potency [4] | outcome [5] | Potency [6] | outcome [7] | max response [8] 3.14% | Potency [10] | Potency [13] | outcome [14] | Potency [16] | Potency [17] | Potency [19] | outcome [18]

C[C@@H]1C[C@H]2[C@@H]3C[C@H](F)C4=CC(=O)C=C[C@]4(C)[C@@]3(F)[C@@H](O)C[C@]2(C)[C@@]1(O)C(=O)CO
inactive: outcome [1] | outcome [2] | Potency [3] | Potency [4] | outcome [5] | Potency [6] | outcome [7] | max response [8] -1.4% | Potency [9] | Potency [10] | outcome [11] | Potency [13] | Potency [15] | Potency [19] | outcome [18]

CCN(CCC#N)c1ccccc1
inactive: outcome [2] | Potency [3] | Potency [4] | outcome [5] | Potency [20] | Potency [6] | outcome [7] | max response [8] 2.36% | Potency [9] | Potency [10] | outcome [11] | Potency [12] | Potency [13] | outcome [14] | Potency [15] | Potency [16] | Potency [17] | Potency [19] | outcome [18]

CCS(=O)(=O)CCn1c([N+](=O)[O-])cnc1C
inactive: outcome [1] | Potency [3] | Potency [4] | outcome [5] | Potency [20] | Potency [6] | max response [8] -0.732% | Potency [9] | Potency [10] | outcome [11] | Potency [12] | Potency [13] | outcome [14] | Potency [15] | Potency [16] | Potency [17] | Potency [19] | outcome [18]

C=CCCCCCCCCCCC
inactive: activity change, negative = cytotoxicity [2] 0.824% [at 6.97 µM] | activity change, negative = cytotoxic [3] 7.22% [at 6.97 µM] | cytotoxicity [4] 3.23% [at 6.97 µM] | activity change, negative = cytotoxic [5] -0.414% [at 6.97 µM] | cytotoxicity increase [20] 0.236% [at 6.97 µM] | activity change, negative = cytotoxicity [6] 6.31% [at 6.97 µM] | viability change, negative = cytotoxic [7] 1.47% [at 6.97 µM] | max response [8] 6.19% | activity change [9] -0.54% [at 6.97 µM, hits give high values] | cytotoxicity increase [10] -0.067% [at 6.97 µM] | activity change, negative = cytotoxic [11] -0.401% [at 6.97 µM] | cytotoxicity [12] 0.49% [at 6.97 µM] | cytotoxicity increase [13] 1.74% [at 6.97 µM] | activity change, negative = cytotoxicity [14] 4.11% [at 6.97 µM] | cytotoxicity increase [15] -0.213% [at 6.97 µM] | cytotoxicity [16] 1.75% [at 6.97 µM] | cytotoxicity increase [17] 1.86% [at 6.97 µM] | cytotoxicity increase [19] 2.18% [at 6.97 µM] | activity change, negative = cytotoxic [18] -0.787% [at 6.97 µM]

CCOC(=O)CCc1ccccc1
inactive: outcome [2] | Potency [3] | Potency [4] | outcome [5] | Potency [20] | Potency [6] | outcome [7] | max response [8] 3.62% | Potency [9] | Potency [10] | outcome [11] | Potency [12] | outcome [14] | Potency [15] | Potency [16] | Potency [17] | Potency [19] | outcome [18]

O=C(O)c1ccccc1C(=O)Nc1ccc(S(=O)(=O)Nc2nccs2)cc1
inactive: outcome [2] | Potency [3] | Potency [4] | outcome [5] | Potency [20] | Potency [6] | outcome [7] | max response [8] -1.33% | Potency [9] | Potency [10] | outcome [11] | Potency [12] | Potency [13] | outcome [14] | Potency [15] | Potency [16] | Potency [17] | Potency [19]

OC[C@@H](O)[C@H](O)[C@@H](O)[C@@H](O)CO
inactive: outcome [1] | Potency [3] | outcome [5] | Potency [20] | Potency [6] | outcome [7] | max response [8] 0.901% | Potency [9] | outcome [11] | outcome [14] | Potency [15] | Potency [16] | Potency [17] | Potency [19] | outcome [18]

CC(C)CCC(=O)CCC(C)C
inactive: outcome [1] | Potency [3] | Potency [4] | outcome [5] | Potency [20] | Potency [6] | outcome [7] | max response [8] 1.42% | Potency [9] | Potency [10] | outcome [11] | Potency [12] | Potency [13] | outcome [14] | Potency [15] | Potency [16] | Potency [17] | Potency [19] | outcome [18]

CCCCCC1CCCC(=O)O1 (centres undefined)
inactive: outcome [1] | Potency [3] | Potency [4] | outcome [5] | Potency [6] | outcome [7] | max response [8] 7.32% | Potency [9] | Potency [10] | outcome [11] | Potency [12] | Potency [13] | outcome [14] | Potency [15] | Potency [17] | Potency [19] | outcome [18]

CCN(CC)C(=O)C1CN2CCc3cc(OC)c(OC)cc3C2CC1OC(C)=O (centres undefined)
inactive: outcome [2] | Potency [3] | Potency [4] | outcome [5] | Potency [20] | Potency [6] | outcome [7] | max response [8] -4.78% | Potency [9] | Potency [10] | outcome [11] | Potency [12] | Potency [13] | outcome [14] | Potency [15] | Potency [16] | Potency [17] | Potency [19] | outcome [18]

CC(C)COC(=O)/C=C/c1ccccc1
inactive: outcome [1] | Potency [3] | Potency [4] | outcome [5] | Potency [6] | max response [8] -4.89% | Potency [9] | Potency [10] | outcome [11] | outcome [14] | Potency [19]

CCCCC(=O)N(C)C
inactive: outcome [2] | Potency [3] | Potency [4] | outcome [5] | Potency [20] | Potency [6] | outcome [7] | max response [8] 1.13% | Potency [9] | Potency [10] | outcome [11] | Potency [12] | Potency [13] | outcome [14] | Potency [15] | Potency [16] | Potency [17] | Potency [19] | outcome [18]

OC(CCN1CCCCC1)(c1ccccc1)c1ccccc1
inactive: outcome [2] | Potency [3] | Potency [4] | outcome [5] | Potency [20] | Potency [6] | outcome [7] | max response [8] -16.7% | Potency [9] | Potency [10] | outcome [11] | Potency [12] | Potency [13] | outcome [14] | Potency [15] | Potency [16] | Potency [17] | Potency [19] | outcome [18]

From PubChem BioAssay (Tox21)
